Substitutions are numbered along the chain they refer to. Whole data set: some 5,800 sequences, median “enrichment r” near 0.54, cut for the highest 2% near 16. The list comes from a sample in which the highest values are over-represented; it also holds similar and randomly drawn sequences.
B1: chr1:173734013:173734119:+|CDS|ENSG00000076321|unk|FALSE|unique (ssRNA)
RNA: GGGAGUUCUACAGUCCGACGAUCCAUUGACGAGAGGGCUAUGGAAUUACUGAUUGACUUUGCGUAUACCUCCCAGAUAACAGUAGAAGAGGGCAAUGUUCAGACUCUUCUGCCAGCUGCUUGCCUCCUCCAGCUGGCAGAAAUCAACAGAGGAUUGAGCAUCA
B2: chr10:73251842:73251943:-|CDS|ENSG00000182180|msi1|FALSE|unique (ssRNA)
RNA: GGGAGUUCUACAGUCCGACGAUCUCGGCCGUUCUACCGCAUUGUGGCUGCUCACAACAAGUGUCCCAGGGAUGGCCGUUUCGUAGAGCAGCUGGGCUCCUAUGAUCCAUUGCCCAACAGUCAUGGAGAAAAACUCGUUGCCCUCAACAGAGGAUUGAGCAUCA
B3: chr7:44121865:44121972:-|CDS|ENSG00000106628|unk|FALSE|unique (ssRNA)
RNA: GGGAGUUCUACAGUCCGACGAUCGUGCCAGUGGCAACCUACACCAACUCCUCACAACCCUUCCGGCUAGGAGAGCGCAGCUUUAGCCGGCAGUAUGCCCACAUUUAUGCCACCCGCCUCAUCCAAAUGAGACCCUUCCUGGAGCAACAGAGGAUUGAGCAUCA
B4: chr6:31137533:31137950:-|three_prime_utr|ENSG00000204538|control|control|control (ssRNA)
RNA: GGGAGUUCUACAGUCCGACGAUCGCAUCUCCAGGCACCCACGCCCUCUCCACCCUCUGAUUCCCCGUGAAUUCUUCCCAAUUUAGCCUGUCUCCUUAAACCUCUUCCUCAUUCCCUCGGUUUUAUUCUGAACCCGUAAGGUGGCAACAGAGGAUUGAGCAUCA
B5: chr6:57184343:57184440:+|3pUTR|ENSG00000112208|msi1_unk|FALSE|overlapping (ssRNA)
RNA: GGGAGUUCUACAGUCCGACGAUCUCUUCAGUUUUGUGAAUAACAAAACUAGCAAUAUUUUAAUUAUCUAUCUAGAGAUUUUUUAGAUUGAAUUCUUGUCUUGUACUAGGAUCUAGCAUAUUUCACUAUUCUGUGGAUGAAUACCAACAGAGGAUUGAGCAUCA
B6: ENSG00000136451:be:win_2501|3pUTR|ENSG00000136451|bound_else_gene|NA|bound_elsewhere_windowed (ssRNA)
RNA: GGGAGUUCUACAGUCCGACGAUCUCCCAAUCAGAGCCUGUUGAUAUUACAACAGGGACAGAUGUGUUAGUUGCUCACUAGAGUUUAUGUCUUAUAUUAAAUUGUAUACAGUUUUUAUUCUAACCACUAACUAGGUAGUGUAUGCAACAGAGGAUUGAGCAUCA
B7: chr13:110149936:110150037:-|3pUTR|ENSG00000187498|msi1|total|mutant (ssRNA)
RNA: GGGAGUUCUACAGUCCGACGAUCUUCUUGUAUUAUAAUUAAUUUUCUACCCCCAGAGAUAAAUGUUUGUUUAUAUCACUGUCCCGCUGUUUCAAAAUUCCGGUCCCUUGGUCUGUACAAAUAACCGCAAUGUAAAAAUGGUUUCAACAGAGGAUUGAGCAUCA
B8: ENSG00000136451:be:win_2451|3pUTR|ENSG00000136451|bound_else_gene|NA|bound_elsewhere_windowed (ssRNA)
RNA: GGGAGUUCUACAGUCCGACGAUCUUUAAAUUGGAAGACGCUGGAGGCACUGGGAUGUGAUAUGCCCCUCUCUCUCCCAAUCAGAGCCUGUUGAUAUUACAACAGGGACAGAUGUGUUAGUUGCUCACUAGAGUUUAUGUCUUACAACAGAGGAUUGAGCAUCA
B9: chr1:214663888:214664008:+|3pUTR|ENSG00000117724|msi1|FALSE|bound_elsewhere (ssRNA)
RNA: GGGAGUUCUACAGUCCGACGAUCAGGAGAAAACAAUUCCUUAGAAGUCUUAAAUAUAUUGUACUCUUUAGAUCUCCCAUGUGUAGGUAUUGAAAAAGUUUGGAAGCACUGAUCACCUGUUAGCAUUGCCAUUCCUCUACUGCACAACAGAGGAUUGAGCAUCA
B10: chr12:89642165:89642281:-|CDS|ENSG00000070961|unk|FALSE|bound_elsewhere (ssRNA)
RNA: GGGAGUUCUACAGUCCGACGAUCGCCAAAAACCUUUCUUCAAUUAGUAUGGGAAGCAUUACAAGAUGUCACUUUAAUUAUAUUAGAAAUUGCAGCCAUAGUAUCAUUGGGCCUUUCUUUUUAUCAGCCUCCAGAAGGGGAUAACAACAGAGGAUUGAGCAUCA
B11: ENSG00000070961:be:win_301|CDS|ENSG00000070961|bound_else_gene|NA|bound_elsewhere_windowed (ssRNA)
RNA: GGGAGUUCUACAGUCCGACGAUCUUAGUAUGGGAAGCAUUACAAGAUGUCACUUUAAUUAUAUUAGAAAUUGCAGCCAUAGUAUCAUUGGGCCUUUCUUUUUAUCAGCCUCCAGAAGGGGAUAAUGCACUUUGUGGAGAAGUUCAACAGAGGAUUGAGCAUCA
B12: ENSG00000070961:be:win_251|CDS|ENSG00000070961|bound_else_gene|NA|bound_elsewhere_windowed (ssRNA)
RNA: GGGAGUUCUACAGUCCGACGAUCUGUUUGGAAAGAAUUUUAUACCUCCUAAAAAGCCAAAAACCUUUCUUCAAUUAGUAUGGGAAGCAUUACAAGAUGUCACUUUAAUUAUAUUAGAAAUUGCAGCCAUAGUAUCAUUGGGCCCAACAGAGGAUUGAGCAUCA
B13: ENSG00000136451:be:win_2551|3pUTR|ENSG00000136451|bound_else_gene|NA|bound_elsewhere_windowed (ssRNA)
RNA: GGGAGUUCUACAGUCCGACGAUCUCACUAGAGUUUAUGUCUUAUAUUAAAUUGUAUACAGUUUUUAUUCUAACCACUAACUAGGUAGUGUAUGCCCCUUCAGAACAUGCAGAGUGUAUCUUUUUUUAAAUUUCUCCUUCCGUUCAACAGAGGAUUGAGCAUCA
B14: chr1:214663888:214664008:+|3pUTR|ENSG00000117724|msi1|total|mutant (ssRNA)
RNA: B9 RNA with U41C, A42C, U68C, A69C, U83C, A84C, U120C, A121C
B15: chr13:110149936:110150037:-|3pUTR|ENSG00000187498|msi1|FALSE|unique (ssRNA)
RNA: B7 RNA with C83U, C84A, C99U, C100A, C124U, C125A
B16: chr9:76611375:76614569:-|three_prime_utr|ENSG00000106772|control|control|control (ssRNA)
RNA: GGGAGUUCUACAGUCCGACGAUCAUGUUACCUUUUUCCACUUUGCACUACCUGGUGCCAUUCUAAAUUUCUAAGGGGAAAAAUAGAAAGUUUGUUUACUCUUAAGAUAUUUUAUGAAAUUGUGUGUACUUUCCUAUUUUGCCACAACAGAGGAUUGAGCAUCA
B17: ENSG00000069329:stop:overlap|stop_codon|ENSG00000069329|stop_codon|NA|stop_codon (ssRNA)
RNA: GGGAGUUCUACAGUCCGACGAUCUGGAGAAGGGGCCCCACAGACCGUUCGGGAUUAAGACCAGCCCGAUUUGGCCUGCGGGAUAGGGGACAGCAGGAGGAAGGCCGCGGGCAGGCUGAUCCGGGCCGGGGUGGGCGGCGGCUCCAACAGAGGAUUGAGCAUCA
B18: chr16:58599380:58599482:-|5pUTR|ENSG00000125107|unk|total|mutant (ssRNA)
RNA: GGGAGUUCUACAGUCCGACGAUCCAGAACAGAGUAAGACCCCUGGUAAAGAAGAACUGAAGAUAUUAUACAGAUACCAGAUACCGCCUAAUUACAAAGAAAGCAUUAACCUGCCUCUGAGGUGACUAAAGGGGAAUAAUGGUGCAACAGAGGAUUGAGCAUCA
B19: chr11:113276125:113276317:+|3pUTR|ENSG00000149294|msi1|FALSE|unique (ssRNA)
RNA: GGGAGUUCUACAGUCCGACGAUCGUCCGUGUAAAAUAGCUGCCUUUUAUUUUUUAAGGUAACAAAUACCACCUAGAGGUAGGUAGGAUCAUCCCACGCUUGCUUUAGCACAGGACAACUUUACAAAACAUGAUUGUUUACAGCCAACAGAGGAUUGAGCAUCA
B20: chr14:53038166:53038268:-|3pUTR|ENSG00000100523|unk|total|mutant (ssRNA)
RNA: GGGAGUUCUACAGUCCGACGAUCGAGCUUUUGGCAGAGUCUUCGGGGUUUUCCCGGUAUAAAAUCAUAUCAGCGAAGAGAGCCCGUUUGAUUUCUUUUCCCAGUUGGAUGCCUUUUAUUUAUUUCUCUUGCCUGAUUGCUCUACAACAGAGGAUUGAGCAUCA
B21: chr2:39051162:39051270:-|CDS|ENSG00000115904|unk|total|mutant (ssRNA)
RNA: GGGAGUUCUACAGUCCGACGAUCAAAUAUAUUCCGUCGCACCGCCGAUAUACAUGAACUCCGUGUAAAGUUACUGGGCCAUACCGAAGAUACAGCCGAAAUGACAGAUGAAGGCAGUCCCCAUCCACCCGCCGGAAGCUGCUUCAACAGAGGAUUGAGCAUCA
B22: chr9:96818597:96818698:-|CDS|ENSG00000196597|unk|FALSE|unique (ssRNA)
RNA: GGGAGUUCUACAGUCCGACGAUCGGAGAAACCAUUCGAAUGUCAUGAAUGUGGGAAAUCUUUUAACUAUAAGUCAAUCCUCAUAGUGCAUCAGAGAACUCACACAGGGGAGAAACCUUUUGAAUGUAAUGAAUGCGGGAAAUCCAACAGAGGAUUGAGCAUCA

molecular target: MSI1 full-length (mouse, UniProt Q61474 1-362); assay: nsRBNS (natural sequence RNA bind-n-seq); RBNS binding buffer (assumed for nsRBNS): 25 mM Tris pH 7.5, 150 mM KCl, 3 mM MgCl2, 0.01% Triton X-100, 500 ug/ml BSA, 20 U/ml SUPERase-In, 4 C; UNK is unkempt and MSI1 is Musashi-1; names of the RNAs are library labels; protein concentration not given here; high values mean tight binding
Sequence (Q61474 whole entry): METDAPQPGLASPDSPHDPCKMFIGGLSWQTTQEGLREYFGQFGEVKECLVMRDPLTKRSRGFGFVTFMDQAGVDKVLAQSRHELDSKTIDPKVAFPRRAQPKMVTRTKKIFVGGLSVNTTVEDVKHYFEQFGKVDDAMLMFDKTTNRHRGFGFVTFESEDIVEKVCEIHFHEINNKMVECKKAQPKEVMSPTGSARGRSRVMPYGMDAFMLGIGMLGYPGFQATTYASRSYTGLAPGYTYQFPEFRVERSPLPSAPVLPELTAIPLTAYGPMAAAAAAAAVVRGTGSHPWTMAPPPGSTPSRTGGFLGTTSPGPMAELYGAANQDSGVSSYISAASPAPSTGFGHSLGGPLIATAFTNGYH

Binder	binding signal [enrichment R]
B1	1.23
B2	0.318
B3	0.629
B4	0.944
B5	4.43
B6	25.2
B7	3.28
B8	1.47
B9	16.4
B10	9.09
B11	9.77
B12	17.2
B13	10.4
B14	0.406
B15	30.3
B16	1.45
B17	0.367
B18	0.791
B19	0.716
B20	0.36
B21	0.566
B22	0.426
